Drawing on PubChem BioAssay AID1259240 (Keith Lab, Institute of Cancer Science, University of …, 2017), this text covers fold change and outcome for 78 molecules.

The test is described as follows: modulation of TERT promoter-driven luciferase – cell-based, luciferase reporter, human, primary screen (AID 1259240). The conditions noted are these: A2780 TERT promoter luciferase reporter, 16 h; at 20 µM, fold versus average of vehicle-only wells.

Values without a mark were called inactive. The source made the active and inactive calls. Rule as the data show it: active = fold change mostly below about -2 (no sharp cut-off); inactive = mostly above about -1.8.

For `Cc1cc(NC(=O)CSc2nnc(Cc3cc(=O)[nH]c(=O)[nH]3)n2-c2ccc(Cl)cc2)no1`, the fold change is -1.22.

For the molecule `O=C(Nc1nccs1)c1cc2ccccc2c(=O)s1`, the fold change was -1.86.

For `Cn1c(=O)c2cc(S(=O)(=O)NCCC(=O)NC3CCCCCC3)ccc2n(C)c1=O`, the fold change was 1.3.

For `CCn1c2ccccc2c2nnc(SCC(=O)Nc3nnc(C(C)C)s3)nc21`, the fold change was -1.93.

In the case of `C=CCOc1ccc(/C(O)=C2/C(=O)C(=O)N(CC3CCCO3)C23C(=O)N(C)c2ccccc23)cc1` (stereo not drawn), the fold change is -1.41.

On to `COc1cc(-c2nc3s/c(=C\c4cccs4)c(=O)n3n2)cc(OC)c1OC`, for which the fold change is 1.19.

In the case of `Cc1ccc(Cl)cc1N1C(=O)Nc2ccccc2N1O`, the fold change was -1.07.

For `CC(CC(=O)NCCc1c[nH]c2ccccc12)CC1=NS(=O)(=O)c2ccccc2N1` (stereo not drawn), the fold change is -1.46.

As to `Cc1nc2c3ccccc3nc(NNC(=O)CCC(=O)N3CCCC(C)C3)n2n1` (stereo not drawn), the fold change was -1.02.

On to `O=c1c(O)c(-c2ccc3c(c2)OCO3)oc2ccccc12`, for which the fold change was 1.

On to `COc1ccc(NC(=O)Nc2c(C)n(C)n(-c3ccccc3)c2=O)cc1`, for which the fold change was -1.33.

Take `Cc1ccc2c(c1)c(-c1ccccc1)nc1nncn12`: the fold change is 1.67.

With `COCCN1C(=O)c2oc3ccc(F)cc3c(=O)c2C1c1cccc(O)c1` (stereo not drawn), the fold change is -1.86.

Consider `O=C(c1ccc2c(=O)n3c(nc2c1)CCCCC3)N1CCCCCC1`, for which the fold change is 1.21.

For the molecule `Cn1c(SCc2nc(-c3ccccc3)no2)nnc1-c1ccco1`, the fold change is -2.04 (active).

For `COc1ccccc1/C=C/C=c1\sc2nc(-c3ccco3)nn2c1=O`, the fold change was 1.41.

As for `CCOc1ccc(-n2c(O)c(C3=c4cc(Br)ccc4=NC3=O)[nH]c2=S)cc1`, the outcome was inactive.

`CCn1c(SCc2nc(-c3ccc(Cl)cc3)no2)nnc1-c1ccco1`: the fold change is -2.86 (active).

As to `COc1ccc2c(c1)/C(=c1/sc3n(c1=O)CN(c1ccc(C)c(Cl)c1)CN=3)C(=O)N2`, the fold change was -1.71.

As for `c1csc(CSc2nnc3sc4ccccc4n23)c1`, the fold change is 1.26.

`CC(=O)Oc1ccc(/C=c2\sc3nc(-c4ccco4)nn3c2=O)cc1`: the fold change was -1.31.

Take `Cc1ccccc1Nc1c(-c2ccccc2O)nc2cnccn12`: the outcome was active.

For `NC(=O)C1CCN(C(=O)CN2C(=O)COc3ccc(S(=O)(=O)N4CCCC4)cc32)CC1`, the fold change was 1.05.

On to `O=c1/c(=C/c2c(F)cccc2Cl)sc2nc(-c3ccco3)nn12`, for which the fold change is 1.03.

For the molecule `C=CCN1C(=O)/C(=c2\sc3nc(-c4ccccc4OC)nn3c2=O)c2cc(Br)ccc21`, the fold change is 1.17.

Take `O=C(NC1CCCC1)c1ccc(CNc2c(NC3CCCC3)c(=O)c2=O)cc1`: the fold change was 1.06.

As to `O=C1CC(c2ccc(F)c(F)c2)c2cc3c(cc2N1)OCO3` (stereo not drawn), the fold change was 1.27.

With `CCN(CC)CCNC(=O)CN1C(=O)COc2ccc(S(=O)(=O)N3CCOCC3)cc21`, the fold change was -1.1.

With `Cc1cc(C)nc(SCC(=O)Nc2ccc(S(=O)(=O)Nc3onc(C)c3C)cc2)n1`, the fold change was 1.02.

For the molecule `CCCCNc1c(N2CCN(C(=O)OCC)CC2)c(=O)c1=O`, the fold change was 1.31.

In the case of `COc1ccccc1-c1cc(N)n(S(=O)(=O)c2ccc([N+](=O)[O-])cc2)n1`, the fold change was -1.09.

On to `O=C(Cn1nc(C(F)F)cc1C1CC1)N1CCCC1`, for which the fold change is 1.2.

For the molecule `O=C(CSc1nnc(Cc2cc(=O)[nH]c(=O)[nH]2)n1-c1ccc(Cl)cc1)c1ccccc1`, the fold change was -1.09.

Turning to `Cc1c(NC(=O)C2CC(c3ccc(F)cc3)=NO2)c(=O)n(-c2ccccc2)n1C` (stereo not drawn), the fold change was 1.46.

`O=C(NCc1ccccc1Cl)c1c(-n2cccc2)sc2c1CCC2`: the fold change is -1.05.

With `COC(=O)c1ccc(CSc2nc(-c3ccco3)cc(C(F)(F)F)n2)o1`, the fold change is -2.77 (active).

Take `O=C(Nc1nnc(N2CCCCC2)s1)Nc1ccccc1Cl`: the fold change was -2.93 (active).

With `CC(C)C(NS(=O)(=O)c1cccc2nsnc12)C(=O)N1CCCCCC1` (stereo not drawn), the fold change is 1.11.

As to `O=C1SC(Nc2ccccc2F)C(=O)N1c1ccccc1` (stereo not drawn), the fold change is 1.65.

In the case of `COc1ccc(C2CC(=O)Nc3cc(OC)cc(OC)c32)c(OC)c1` (stereo not drawn), the fold change was -1.41.

For `O=C(NCc1ccccn1)c1cccn2c(=O)c3c4c(sc3nc12)CCCC4`, the fold change was -1.8.

As to `Cc1cc(C)c(C#N)c(SCC(=O)Nc2nc(-c3ccccc3)ns2)n1`, the fold change was -1.27.

Regarding `Cc1cc2c(c(=O)[nH]1)C(=O)O/C2=C\c1cc([N+](=O)[O-])ccc1O`, the fold change is -1.57.

`O=C1Nc2ccccc2/C1=C\c1cn(Cc2ccccc2F)c2ccccc12`: the fold change was -1.04.

In the case of `NC(=O)c1ccc(N=c2oc3ccccc3cc2S(=O)(=O)c2ccccc2)cc1`, the fold change is 1.06.

For `CCOc1ccc2c(c1)CN(c1ccc(Cl)cc1)CO2`, the fold change is -1.19.

As for `CC1=CC(=O)OC1Cc1ccc2ccccc2n1` (stereo not drawn), the fold change is -1.06.

`CCCCN1C(=O)/C(=c2\sc3nc(-c4cc(OC)c(OC)c(OC)c4)nn3c2=O)c2ccccc21`: the fold change was -1.17.

As for `O=C1C(c2sc3ccccc3c2O)=Nc2c1ccc1ccccc21`, the molecule was classed as active.

For `Cc1cc(C)c2c(=O)n(CC(=O)N3CCCC3)sc2n1`, the fold change is 1.19.

Take `CCN(CCO)CCNc1cc(N2CCCC(C)C2)c2noc3c2c1C(=O)c1ccccc1-3` (stereo not drawn): the fold change was -6.87 (active).

As for `COc1ccc(S(=O)(=O)n2nc(-c3ccc(Cl)cc3)cc2N)cc1OC`, the fold change was 1.41.

With `Cc1ccc(-c2noc(-c3ccccc3Cl)n2)cc1`, the fold change was -93.3 (active).

With `Cc1nc2c(-c3ccccc3)c(C)nn2c(C)c1CCC(=O)NO`, the fold change is -1.49.

As for `O=C(NC1CCCC1)C1CCC(CNS(=O)(=O)c2cccc3nsnc23)CC1` (stereo not drawn), the fold change is -1.64.

For the molecule `Cc1cc(C)cc(N(CC(=O)NCc2cccs2)S(=O)(=O)c2c(C)[nH]c(=O)[nH]c2=O)c1`, the fold change is -2.11 (active).

As for `CCOC(=O)C(C)Sc1nnc(-c2c[nH]c3ccccc23)n1CC` (stereo not drawn), the molecule was called inactive.

In the case of `CC(C)CCNC(=O)C1CCC(CNS(=O)(=O)c2cccc3nsnc23)CC1` (stereo not drawn), the fold change was -1.62.

As for `Cn1c(-c2ccc(N)cc2)nc2cc(N)ccc21`, the fold change is -1.51.

For the molecule `C=CCNC(=O)c1onc(C)c1Cl`, the fold change is 1.22.

For `Cc1[nH]nc2c1C(c1ccc(O)cc1)NC2=O` (stereo not drawn), the fold change is -1.14.

As for `Cc1ccc2nc(N3CCOCC3)c3nncn3c2c1`, the fold change is 1.35.

With `Cc1nc(SCC(=O)Nc2cc(C)on2)c2c(=O)n(C)c(=O)n(C)c2n1`, the fold change is -1.1.

For the molecule `COc1ccc(/C=C/c2nc3scc(-c4cccs4)c3c(=O)o2)cc1`, the fold change was -1.6.

For `COc1ccc(-c2cc(N)n(S(=O)(=O)c3ccc([N+](=O)[O-])cc3)n2)cc1OC`, the fold change was 1.17.

Take `Nc1ncnc2c1nc1n2CC(O)CS1` (stereo not drawn): the fold change is -1.44.

As to `Cc1nc(SCc2c(F)cccc2Cl)c2c(=O)n(C)c(=O)n(C)c2n1`, the fold change was 1.27.

As for `CCOc1ccc(-n2c(O)cnc2Nc2nc(C)cc(C)n2)cc1`, the fold change is -1.65.

On to `CCOC(=O)C1=C(CS(=O)(=O)c2ccc(C)c(C)c2)NC(=O)NC1c1ccc(Cl)cc1` (stereo not drawn), for which the fold change is 1.11.

For `Cc1cccc(-c2c3c(=O)n(C)c(=O)n(C)c3c3c(C)nc4ccccc4n23)c1`, the fold change is 1.21.

Consider `CCOC(=O)Cn1c(=O)oc2cc(S(=O)(=O)Nc3ccc(F)cc3)ccc21`, for which the fold change was -1.03.

Take `COc1cc(/C=C2\SC(N3CCN(CCO)CC3)=NC2=O)ccc1O`: the fold change was 1.07.

`COc1ccc(-c2c(C)oc3c(CN4CCN(C)CC4)c(O)ccc3c2=O)cc1OC`: the fold change is 1.39.

In the case of `CCOc1ccc(OCC)c(NC(=O)C2CCCN(S(=O)(=O)c3cnc[nH]3)C2)c1` (stereo not drawn), the fold change is 1.05.

With `CCOC(=O)CSc1nc(SCC(=O)OCC)c2c3c([nH]c2n1)CCCC3`, the fold change was 1.35.

For `CCOC(=O)C1CCCN(c2c(N3CCC(N4CCCCC4)CC3)c(=O)c2=O)C1` (stereo not drawn), the fold change was -1.11.

Regarding `CN(C)C(=O)c1ccc2c(c1)n(C)c(=O)n2C`, the fold change was 1.05.

Regarding `CCc1cc(C)cc(OCC(O)Cn2cnc3ccccc32)c1` (stereo not drawn), the fold change was -1.77.
